± gives the standard deviation.
Each sequence was assayed on MILI (PIWIL2) piRISC loaded with L1MC piRNA (26 nt) (assay: pre-steady-state target cleavage rate (min^-1); guide: L1MC piRNA 5'p-UAACUAAAUACUAUGCAAGCUGUAGG; MIWI and MILI are mouse PIWI proteins and EfPiwi is from a freshwater sponge; tags in brackets are library labels; higher = faster piRNA-guided slicing of the target). Settings: auxiliary factor: 500 nM mouse GTSF1.
Method in brief: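 A transcribed, DNA-blocked target RNA library […] was incubated at 33 °C for 0–8 or 0–960 min with 1 nM active affinity-purified piRISC carrying one synthetic guide, in HEPES–potassium acetate buffer with or without 500 nM GTSF1 partner protein. Uncleaved targets were then sequenced and normalised to depth and to weakly complementary targets. Data from three trials were pooled, with k3 capped at 0.0001 min^-1, and a burst-and-steady-state fit yielded the pre-steady-state cleavage rate.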
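Further: 1 nM active piRISC with 0.1 nM target library at 33 °C single turnover.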

Row | Sequence | pre-steady-state target cleavage rate
1 | UCCUGCUACAGCUUGCAUAGUAUUAGUUA | 0.222 ± 0.026
2 | UCCUGGAUCAGCUAGGAUAGUAUUUAGUUA | 0.178 ± 0.013
3 | UCCUGGUACAGCUUGCAUAGUACUUAGUUA | 0.187 ± 0.029
4 | UCCUGGAUGUGCUUGCAUAGUAUAUUAGUUA | 0.111 ± 0.016
5 | UCCUGCUACAGCAUGGAUAGUAUUUAGUUA | 0.257 ± 0.021
6 | UCCUGGAACAGCUUGCAUAGUAUUAUAGUUA | 0.149 ± 0.024
7 | UCCUGGAUCACCUUGCAUAGUAUUUAGUUA | 0.234 ± 0.023
8 | UCCUGCUACAGCAUGCAUAGUAUUUAGUUA | 0.353 ± 0.022
9 | UCCUGCUUCAGCUUGCAUAGUAUAUAGUUA | 0.277 ± 0.025
10 | UCCUGGAUGUCGUUUGCAUAGUAUUUAGUUA | 0.13 ± 0.013
11 | UCCUGCUACAGCUUCCUUAGUAUUUAGUUA | 0.251 ± 0.025
12 | UCCUGCUACAGCUAGCAAAGUAUUUAGUUA | 0.137 ± 0.012
13 | UCCUCCUACAGCUUGCAUAGUAUUUAGUUA [g2:g26:cont:t1A] | 0.344 ± 0.02
14 | UCCUGCUACAGCUUGCAUAGUAUUUAGUUC [g2:g25:cont:t1C] | 0.317 ± 0.021
15 | UCCUGGAUCAGCUUGCUUAGUAAUUAGUUA | 0.212 ± 0.022
16 | UCCUGGAUGAGCUUGCAUCGUAUUUAGUUA | 0.0594 ± 0.0092
17 | UCCUGGUACAGCUUGCAUAGUAUGUUAGUUA | 0.184 ± 0.03
18 | UCCUGGAUCGCUUGCAUAGUAUUUAGUUA | 0.29 ± 0.012
19 | UCCUGGAUCAGCUUGCAUAGUAUUUAUGUUA | 0.133 ± 0.017
20 | UCCUGCUACGCUUGCAUAGUAUUUAGUUA | 0.291 ± 0.025
21 | UCCUCCUACAGGUUGCAUAGUAAUUAGUUA | 0.205 ± 0.018
22 | UCCUGGAUGAGCUUGCUUAGUAUUUAGUUA | 0.17 ± 0.01
23 | UCCUGCUACAGCUUAGCAUAGUAUUUAGUUA | 0.276 ± 0.014

From the supplement of paper PMC10338343
